The values below come from PMC7862700, “An all-to-all approach to the identification of sequence-specific readers for epigenetic DNA modifications on cytosine”.

What all share (assay): DAPPL (digital affinity profiling via proximity ligation, sequencing); 10 mM Tris-HCl pH 7.5, 50 mM NaCl, 1 mM DTT, 4% glycerol, room temperature, 30 min; GST-TFs on glutathione beads, 16-mer random dsDNA library, 0.1% formaldehyde crosslink after washing; high values mean tight binding
In one test the target is T1, FEV (Homo sapiens, UniProt Q99581 1-238).
T1 sequence: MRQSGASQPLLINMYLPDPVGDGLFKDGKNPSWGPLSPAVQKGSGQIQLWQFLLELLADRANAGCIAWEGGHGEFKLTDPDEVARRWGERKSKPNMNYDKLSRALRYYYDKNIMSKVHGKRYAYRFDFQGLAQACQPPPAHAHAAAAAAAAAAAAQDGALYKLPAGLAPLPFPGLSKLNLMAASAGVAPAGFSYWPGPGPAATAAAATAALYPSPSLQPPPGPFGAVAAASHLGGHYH
To be noted: protein: recombinant; tags: N-terminal GST; dsDNA, one strand shown. In short, it runs like this: (§1)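 After expression in yeast as GST fusions, human transcription factors were bound to glutathione beads, DNA-barcoded and mixed with a tag-only sample. The pools were incubated with 200 nmole of a 16-mer random double-stranded DNA library in Tris/NaCl/DTT/glycerol buffer (30 min, room temperature), washed and crosslinked with 0.1% formaldehyde. Proximity ligation with BsaI/T4 ligase ran for 1 h at 37 °C, before PCR amplification and sequencing on an Illumina NextSeq500. Binding signal is a hexamer's read frequency for a factor divided by its frequency for the tag-only sample.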

A further test concerns the target ETV5 (Homo sapiens, UniProt P41161 1-510). To be noted: protein: recombinant; tags: N-terminal GST; dsDNA, one strand shown. In short, it runs like this:
as §1

The target of another test is HSF1 (Homo sapiens, UniProt Q00613 1-529). To be noted: protein: recombinant; tags: N-terminal GST; chain copies: 3; dsDNA, one strand shown. The essentials: as §1
Sequence of HSF1 (Q00613 whole entry): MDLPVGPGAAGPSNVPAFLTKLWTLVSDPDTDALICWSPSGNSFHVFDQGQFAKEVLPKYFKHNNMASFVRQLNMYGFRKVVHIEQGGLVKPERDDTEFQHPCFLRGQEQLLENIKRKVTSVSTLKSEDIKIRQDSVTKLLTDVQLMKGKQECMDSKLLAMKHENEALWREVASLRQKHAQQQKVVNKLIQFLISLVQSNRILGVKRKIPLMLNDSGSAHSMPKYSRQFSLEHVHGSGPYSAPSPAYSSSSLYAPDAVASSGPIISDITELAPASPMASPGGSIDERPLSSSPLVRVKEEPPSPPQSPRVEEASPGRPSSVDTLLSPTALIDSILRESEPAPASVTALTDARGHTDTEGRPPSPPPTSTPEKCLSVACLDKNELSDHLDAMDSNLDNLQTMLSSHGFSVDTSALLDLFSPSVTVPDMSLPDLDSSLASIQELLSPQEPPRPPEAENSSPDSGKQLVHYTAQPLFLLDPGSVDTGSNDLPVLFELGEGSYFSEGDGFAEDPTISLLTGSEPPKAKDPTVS
In another test the target is T2, SPIC (Homo sapiens, UniProt Q8N5J4 1-248).
T2 sequence: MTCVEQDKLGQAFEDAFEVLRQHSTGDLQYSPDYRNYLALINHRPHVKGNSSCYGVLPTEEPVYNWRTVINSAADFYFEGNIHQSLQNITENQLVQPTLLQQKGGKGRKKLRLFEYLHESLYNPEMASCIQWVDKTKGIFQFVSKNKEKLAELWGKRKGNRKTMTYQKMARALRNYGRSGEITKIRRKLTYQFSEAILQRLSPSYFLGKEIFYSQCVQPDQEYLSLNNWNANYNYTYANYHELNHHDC
To be noted: protein: recombinant; tags: N-terminal GST; dsDNA, one strand shown. In short, it runs like this:
as §1

Another test addresses ELF4 (Homo sapiens, UniProt Q99607 1-663). To be noted: protein: recombinant; tags: N-terminal GST; dsDNA, one strand shown. In short, it runs like this: as §1
A further test has as its target T3, ELK4 (Homo sapiens, UniProt P28324-2 1-405).
T3 sequence: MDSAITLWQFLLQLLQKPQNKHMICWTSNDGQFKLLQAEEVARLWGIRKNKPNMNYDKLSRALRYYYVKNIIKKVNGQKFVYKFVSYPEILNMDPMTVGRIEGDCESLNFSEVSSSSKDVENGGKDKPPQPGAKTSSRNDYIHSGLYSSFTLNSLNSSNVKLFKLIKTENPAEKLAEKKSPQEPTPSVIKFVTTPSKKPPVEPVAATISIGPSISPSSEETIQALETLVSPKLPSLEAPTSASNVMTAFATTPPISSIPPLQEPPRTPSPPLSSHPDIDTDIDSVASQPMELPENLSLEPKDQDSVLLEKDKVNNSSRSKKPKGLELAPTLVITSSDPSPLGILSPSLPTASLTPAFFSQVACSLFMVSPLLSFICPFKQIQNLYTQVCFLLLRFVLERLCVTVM
To be noted: protein: recombinant; tags: N-terminal GST; dsDNA, one strand shown. The essentials:
as §1

In the next test the target is T4, ETV2 (Homo sapiens, UniProt O00321 1-342).
T4 sequence: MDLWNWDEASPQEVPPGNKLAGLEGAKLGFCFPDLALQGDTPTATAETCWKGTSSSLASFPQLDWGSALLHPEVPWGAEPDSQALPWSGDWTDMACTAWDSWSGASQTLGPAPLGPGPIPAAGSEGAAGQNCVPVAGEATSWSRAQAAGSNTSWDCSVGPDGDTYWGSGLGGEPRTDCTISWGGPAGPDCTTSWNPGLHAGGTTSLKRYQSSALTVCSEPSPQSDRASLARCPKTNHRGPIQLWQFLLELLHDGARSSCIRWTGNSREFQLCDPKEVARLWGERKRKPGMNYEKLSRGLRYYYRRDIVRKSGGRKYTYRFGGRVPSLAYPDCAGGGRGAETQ
To be noted: protein: recombinant; tags: N-terminal GST; dsDNA, one strand shown. In short, it runs like this: as §1

Another test deals with T5, ELF3 (Homo sapiens, UniProt P78545 1-371).
T5 sequence: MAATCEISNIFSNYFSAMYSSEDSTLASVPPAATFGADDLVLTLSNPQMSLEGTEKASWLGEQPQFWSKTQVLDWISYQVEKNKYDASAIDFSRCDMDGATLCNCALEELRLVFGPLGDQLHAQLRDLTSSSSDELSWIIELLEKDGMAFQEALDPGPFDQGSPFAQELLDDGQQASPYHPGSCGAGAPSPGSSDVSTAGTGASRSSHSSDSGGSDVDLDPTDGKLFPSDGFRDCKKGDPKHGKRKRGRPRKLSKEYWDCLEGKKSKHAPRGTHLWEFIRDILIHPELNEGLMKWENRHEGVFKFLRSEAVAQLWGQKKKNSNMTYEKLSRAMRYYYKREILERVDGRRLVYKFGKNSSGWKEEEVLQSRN
To be noted: protein: recombinant; tags: N-terminal GST; dsDNA, one strand shown. The essentials: as §1

Another test concerns the target CRX (Homo sapiens, UniProt O43186 1-299). To be noted: protein: recombinant; tags: N-terminal GST; dsDNA, one strand shown. The essentials:
as §1

In another test the target is ETV1 (Homo sapiens, UniProt P50549 1-477). To be noted: protein: recombinant; tags: N-terminal GST; dsDNA, one strand shown. The essentials: as §1
Sequence of ETV1 (P50549 whole entry): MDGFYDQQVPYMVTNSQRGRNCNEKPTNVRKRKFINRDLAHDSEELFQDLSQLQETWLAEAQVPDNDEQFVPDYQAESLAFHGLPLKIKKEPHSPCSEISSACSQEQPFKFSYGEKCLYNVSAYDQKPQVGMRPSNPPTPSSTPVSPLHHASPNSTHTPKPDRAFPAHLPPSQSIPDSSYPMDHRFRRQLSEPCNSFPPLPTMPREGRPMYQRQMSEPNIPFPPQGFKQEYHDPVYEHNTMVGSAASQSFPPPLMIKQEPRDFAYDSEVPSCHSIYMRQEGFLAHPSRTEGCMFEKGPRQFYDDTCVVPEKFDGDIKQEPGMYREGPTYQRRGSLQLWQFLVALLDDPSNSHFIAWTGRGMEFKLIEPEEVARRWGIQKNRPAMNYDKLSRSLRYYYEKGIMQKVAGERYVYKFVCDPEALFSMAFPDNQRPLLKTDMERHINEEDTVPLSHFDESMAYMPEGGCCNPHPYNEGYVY
The target in the next test is T6, ERF (Homo sapiens, UniProt P50548 1-548).
T6 sequence: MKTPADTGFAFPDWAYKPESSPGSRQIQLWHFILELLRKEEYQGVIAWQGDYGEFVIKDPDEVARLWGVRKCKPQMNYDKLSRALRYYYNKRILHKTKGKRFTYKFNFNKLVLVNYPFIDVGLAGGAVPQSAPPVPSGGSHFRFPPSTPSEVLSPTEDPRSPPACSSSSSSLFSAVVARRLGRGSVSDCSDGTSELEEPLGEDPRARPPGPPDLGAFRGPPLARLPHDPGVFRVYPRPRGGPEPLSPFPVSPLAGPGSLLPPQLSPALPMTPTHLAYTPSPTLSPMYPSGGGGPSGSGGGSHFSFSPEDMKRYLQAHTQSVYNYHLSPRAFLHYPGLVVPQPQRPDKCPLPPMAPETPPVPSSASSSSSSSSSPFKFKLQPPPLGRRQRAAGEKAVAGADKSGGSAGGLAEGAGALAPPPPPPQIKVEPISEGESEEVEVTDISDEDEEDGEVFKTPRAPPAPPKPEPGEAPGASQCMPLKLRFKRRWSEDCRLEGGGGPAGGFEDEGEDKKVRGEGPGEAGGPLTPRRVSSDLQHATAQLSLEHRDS
To be noted: protein: recombinant; tags: N-terminal GST; dsDNA, one strand shown. The essentials: as §1

The target of the next test is T7, ETV3L (Homo sapiens, UniProt Q6ZN32 1-361).
T7 sequence: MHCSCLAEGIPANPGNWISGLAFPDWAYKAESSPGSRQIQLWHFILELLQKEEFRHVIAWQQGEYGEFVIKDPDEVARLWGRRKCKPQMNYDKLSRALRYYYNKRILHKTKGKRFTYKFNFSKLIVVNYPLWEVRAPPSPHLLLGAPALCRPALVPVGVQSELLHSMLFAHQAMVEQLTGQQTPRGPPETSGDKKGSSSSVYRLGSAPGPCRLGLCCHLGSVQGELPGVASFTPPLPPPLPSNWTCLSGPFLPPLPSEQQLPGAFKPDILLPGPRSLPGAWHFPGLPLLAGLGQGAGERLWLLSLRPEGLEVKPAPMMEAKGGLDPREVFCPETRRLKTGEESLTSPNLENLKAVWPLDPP
To be noted: protein: recombinant; tags: N-terminal GST; dsDNA, one strand shown. In short, it runs like this: as §1

The target in the next test is T8, ETS2 (Homo sapiens, UniProt P15036 1-469).
T8 sequence: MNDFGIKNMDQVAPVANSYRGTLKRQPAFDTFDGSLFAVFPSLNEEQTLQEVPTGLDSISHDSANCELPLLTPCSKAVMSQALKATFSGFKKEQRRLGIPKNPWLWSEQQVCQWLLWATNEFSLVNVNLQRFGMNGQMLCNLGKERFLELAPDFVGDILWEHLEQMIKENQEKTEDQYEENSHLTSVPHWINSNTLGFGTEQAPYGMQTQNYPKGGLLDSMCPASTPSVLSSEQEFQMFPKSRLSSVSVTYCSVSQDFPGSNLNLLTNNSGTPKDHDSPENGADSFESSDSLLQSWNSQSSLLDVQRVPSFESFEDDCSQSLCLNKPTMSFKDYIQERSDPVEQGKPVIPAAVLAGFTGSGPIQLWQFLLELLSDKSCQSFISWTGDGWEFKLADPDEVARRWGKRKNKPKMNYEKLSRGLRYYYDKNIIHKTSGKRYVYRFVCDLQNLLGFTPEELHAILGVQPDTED
To be noted: protein: recombinant; tags: N-terminal GST; dsDNA, one strand shown. The essentials:
as §1

The target in the next test is T9, SPDEF (Homo sapiens, UniProt O95238 1-335).
T9 sequence: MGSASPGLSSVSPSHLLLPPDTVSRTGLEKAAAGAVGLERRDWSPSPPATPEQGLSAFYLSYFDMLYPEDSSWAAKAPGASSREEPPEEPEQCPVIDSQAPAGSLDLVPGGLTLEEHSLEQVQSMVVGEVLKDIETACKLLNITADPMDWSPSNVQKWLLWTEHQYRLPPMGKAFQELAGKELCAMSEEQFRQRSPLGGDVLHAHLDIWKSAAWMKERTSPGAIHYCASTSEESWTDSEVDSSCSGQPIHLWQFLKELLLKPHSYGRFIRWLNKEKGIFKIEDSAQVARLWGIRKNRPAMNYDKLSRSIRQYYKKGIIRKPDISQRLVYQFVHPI
To be noted: protein: recombinant; tags: N-terminal GST; dsDNA, one strand shown. The essentials: as §1

The target in the next test is T10, ETV7 (Homo sapiens, UniProt Q9Y603 1-341).
T10 sequence: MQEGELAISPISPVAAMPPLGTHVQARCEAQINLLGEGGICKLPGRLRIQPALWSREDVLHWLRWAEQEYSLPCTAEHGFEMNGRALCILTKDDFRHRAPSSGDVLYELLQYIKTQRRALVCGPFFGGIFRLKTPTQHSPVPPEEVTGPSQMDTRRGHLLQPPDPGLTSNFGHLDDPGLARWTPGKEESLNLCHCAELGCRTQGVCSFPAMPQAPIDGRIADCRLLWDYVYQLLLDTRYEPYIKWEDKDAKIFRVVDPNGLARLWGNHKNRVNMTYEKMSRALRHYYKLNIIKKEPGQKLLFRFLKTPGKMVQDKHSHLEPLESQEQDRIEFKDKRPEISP
To be noted: protein: recombinant; tags: N-terminal GST; dsDNA, one strand shown. The essentials:
as §1

The next test concerns the target T11, ELF5 (Homo sapiens, UniProt Q9UKW6-2 1-255).
T11 sequence: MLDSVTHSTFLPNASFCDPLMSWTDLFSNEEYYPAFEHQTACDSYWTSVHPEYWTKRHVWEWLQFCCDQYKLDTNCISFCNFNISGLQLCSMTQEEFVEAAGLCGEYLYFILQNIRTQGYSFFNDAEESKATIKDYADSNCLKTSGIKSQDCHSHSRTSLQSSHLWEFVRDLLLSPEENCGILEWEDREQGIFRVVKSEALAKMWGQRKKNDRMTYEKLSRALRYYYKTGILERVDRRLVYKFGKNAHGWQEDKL
To be noted: protein: recombinant; tags: N-terminal GST; dsDNA, one strand shown. In short, it runs like this:
as §1

A further test has as its target T12, ETV3 (Homo sapiens, UniProt P41162-2 1-143).
T12 sequence: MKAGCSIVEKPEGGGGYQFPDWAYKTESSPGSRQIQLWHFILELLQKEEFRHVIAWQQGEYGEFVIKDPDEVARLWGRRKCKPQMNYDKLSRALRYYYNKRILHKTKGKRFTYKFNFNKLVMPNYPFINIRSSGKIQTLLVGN
To be noted: protein: recombinant; tags: N-terminal GST; dsDNA, one strand shown. The essentials:
as §1

The next test addresses ETV6 (Homo sapiens, UniProt P41212 1-452). To be noted: protein: recombinant; tags: N-terminal GST; dsDNA, one strand shown. The essentials:
as §1

Sequence of ELF4 (Q99607 whole entry): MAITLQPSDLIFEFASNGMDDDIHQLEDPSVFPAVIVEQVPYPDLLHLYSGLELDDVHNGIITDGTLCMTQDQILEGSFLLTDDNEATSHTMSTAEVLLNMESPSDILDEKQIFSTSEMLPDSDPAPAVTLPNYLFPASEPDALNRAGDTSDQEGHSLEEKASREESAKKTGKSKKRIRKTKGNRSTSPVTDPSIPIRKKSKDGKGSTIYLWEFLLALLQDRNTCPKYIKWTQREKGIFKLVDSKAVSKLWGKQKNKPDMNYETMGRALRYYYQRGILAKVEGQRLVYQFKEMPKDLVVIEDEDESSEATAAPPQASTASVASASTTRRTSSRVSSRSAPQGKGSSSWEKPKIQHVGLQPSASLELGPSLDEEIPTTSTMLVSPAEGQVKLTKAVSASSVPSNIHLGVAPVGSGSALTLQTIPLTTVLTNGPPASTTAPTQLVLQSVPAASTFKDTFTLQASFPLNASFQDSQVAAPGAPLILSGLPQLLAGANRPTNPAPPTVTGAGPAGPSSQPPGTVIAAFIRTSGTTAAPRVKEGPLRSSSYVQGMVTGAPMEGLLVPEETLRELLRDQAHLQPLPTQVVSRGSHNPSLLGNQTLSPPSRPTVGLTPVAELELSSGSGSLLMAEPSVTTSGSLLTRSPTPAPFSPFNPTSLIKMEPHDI
Sequence of ETV6 (P41212 whole entry): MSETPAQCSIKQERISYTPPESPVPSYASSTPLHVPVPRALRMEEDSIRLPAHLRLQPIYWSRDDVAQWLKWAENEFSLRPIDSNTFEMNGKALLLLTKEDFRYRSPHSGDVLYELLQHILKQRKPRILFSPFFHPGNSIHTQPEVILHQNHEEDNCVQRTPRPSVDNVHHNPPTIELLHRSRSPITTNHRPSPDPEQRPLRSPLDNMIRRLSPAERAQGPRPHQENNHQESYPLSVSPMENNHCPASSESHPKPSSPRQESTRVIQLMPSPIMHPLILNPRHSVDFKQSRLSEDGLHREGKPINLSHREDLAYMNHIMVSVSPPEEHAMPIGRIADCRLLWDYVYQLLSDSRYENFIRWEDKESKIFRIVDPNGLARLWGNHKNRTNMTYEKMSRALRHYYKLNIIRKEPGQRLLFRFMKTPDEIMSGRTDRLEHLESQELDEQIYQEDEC
Sequence of ETV5 (P41161 whole entry): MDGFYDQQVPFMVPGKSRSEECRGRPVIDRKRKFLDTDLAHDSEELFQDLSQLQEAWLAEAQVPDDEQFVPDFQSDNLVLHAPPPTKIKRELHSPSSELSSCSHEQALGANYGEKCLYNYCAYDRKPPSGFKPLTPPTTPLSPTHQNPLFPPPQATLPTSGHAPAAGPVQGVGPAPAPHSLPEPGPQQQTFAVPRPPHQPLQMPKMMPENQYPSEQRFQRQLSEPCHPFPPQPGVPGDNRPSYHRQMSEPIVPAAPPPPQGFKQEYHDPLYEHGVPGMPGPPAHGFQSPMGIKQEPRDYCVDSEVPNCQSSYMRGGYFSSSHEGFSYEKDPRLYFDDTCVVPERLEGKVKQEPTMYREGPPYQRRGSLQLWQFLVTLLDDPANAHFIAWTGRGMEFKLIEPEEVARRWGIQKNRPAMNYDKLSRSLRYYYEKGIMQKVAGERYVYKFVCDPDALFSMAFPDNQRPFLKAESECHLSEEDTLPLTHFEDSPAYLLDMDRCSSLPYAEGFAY
Sequence of CRX (O43186 whole entry): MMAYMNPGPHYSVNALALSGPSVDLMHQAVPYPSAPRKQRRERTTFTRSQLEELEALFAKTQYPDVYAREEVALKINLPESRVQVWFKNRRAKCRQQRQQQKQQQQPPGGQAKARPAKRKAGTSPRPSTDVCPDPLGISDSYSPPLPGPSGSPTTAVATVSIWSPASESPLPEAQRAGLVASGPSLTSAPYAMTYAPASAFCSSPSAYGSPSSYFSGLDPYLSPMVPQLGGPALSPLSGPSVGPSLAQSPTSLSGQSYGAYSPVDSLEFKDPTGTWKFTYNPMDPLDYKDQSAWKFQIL

With TCACTG, the binding signal with FEV was 1.22 fold enrichment (6-mer frequency, TF over GST control); in the test with ETV5 it was 1.15 fold enrichment (6-mer frequency, TF over GST control); in the test with HSF1 it was 1.15 fold enrichment (6-mer frequency, TF over GST control); in the test with SPIC it was 1.24 fold enrichment (6-mer frequency, TF over GST control); with ELF4, 1.17 fold enrichment (6-mer frequency, TF over GST control); in the test with ELK4, 1.14 fold enrichment (6-mer frequency, TF over GST control). Besides, the binding signal with ETV2 is 1.15 fold enrichment (6-mer frequency, TF over GST control); with ELF3, 1.48 fold enrichment (6-mer frequency, TF over GST control); with CRX it was 1.09 fold enrichment (6-mer frequency, TF over GST control); with ETV1 it was 1.21 fold enrichment (6-mer frequency, TF over GST control); in the test with ERF, 1.17 fold enrichment (6-mer frequency, TF over GST control); in the test with ETV3L it was 1.4 fold enrichment (6-mer frequency, TF over GST control). The binding signal in the test with ETS2 is 1.28 fold enrichment (6-mer frequency, TF over GST control); with SPDEF it was 1.16 fold enrichment (6-mer frequency, TF over GST control); in the test with ETV7, 1.3 fold enrichment (6-mer frequency, TF over GST control); with ELF5, 1.17 fold enrichment (6-mer frequency, TF over GST control); in the test with ETV3, 1.16 fold enrichment (6-mer frequency, TF over GST control); in the test with ETV6 it was 1.2 fold enrichment (6-mer frequency, TF over GST control).
